GLS inh: blocks human kidney-isoform glutaminase activity; 410,000 compounds, 0.21% hits; GLS enzymatic activity, qHTS titration; AID 624170; Potency, µM (top dose mostly 45.5 µM), hits mostly inhibitors; O94925
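Glutamate formation by hKGA was monitored fluorometrically using coupled glutamate oxidase, HRP and Amplex Red. Substrate was added as 1 mM L-glutamine solution; incubation was 30 min at RT after an initial read.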
JMJD2A Tudor: inhibitors of human JMJD2A Tudor domain; 390,000 compounds, 4.4% hits; O75164; Potency, µM (doses to about 114 µM), most hits filed as inhibitors; AID 504339; AlphaScreen JMJD2A-Tudor / H3K4me3 peptide binding; also: nearly all actives have a fitted effect of over 50% in size
G9a block: inhibitors of human histone lysine methyltransferase G9a | Q96KQ7 | G9a H3K9 monomethylation, AlphaScreen, 2 h | Potency, µM (series often up to 102 µM), most hits filed as inhibitors | 350,000 compounds, 8.8% hits; also: nearly all actives have a fitted effect of over 75% in size
Target sequence (Q96KQ7 913-1193 limits assumed): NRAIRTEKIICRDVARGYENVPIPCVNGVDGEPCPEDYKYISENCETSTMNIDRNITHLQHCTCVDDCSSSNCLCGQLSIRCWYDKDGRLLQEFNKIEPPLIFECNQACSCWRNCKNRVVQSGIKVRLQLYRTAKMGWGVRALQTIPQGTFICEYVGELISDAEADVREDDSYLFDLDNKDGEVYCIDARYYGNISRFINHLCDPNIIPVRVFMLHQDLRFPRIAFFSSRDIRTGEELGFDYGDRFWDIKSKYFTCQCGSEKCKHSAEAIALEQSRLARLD
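Enzyme 20 nM + cpd, 15 min RT; add b-H3K9 pep 500 nM / SAM 20 uM; 2 h RT; anti-H3K9me1 Ab 0.5 ug/mL + SA donor / anti-rabbit acceptor beads 20 ug/mL each, 10 min; AlphaScreen read.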
HP1b binding inh: HP1-beta chromodomain-methylated histone interaction inhibition. P83916. AID 540317. AlphaScreen HP1-beta / biotin-H3K9me3 peptide binding. Potency, µM (top dose mostly 114 µM), most hits filed as inhibitors. 390,000 compounds, 0.56% hits; also: nearly all actives have a fitted effect of over 70% in size
Target sequence (P83916 whole entry, looked up): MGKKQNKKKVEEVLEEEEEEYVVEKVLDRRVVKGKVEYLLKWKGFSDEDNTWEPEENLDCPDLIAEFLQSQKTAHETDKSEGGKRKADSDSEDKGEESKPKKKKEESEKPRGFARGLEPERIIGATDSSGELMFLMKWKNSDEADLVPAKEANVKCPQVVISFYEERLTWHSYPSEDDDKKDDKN
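Compound inhibition of the preformed complex between 50 nM HP1-beta and 50 nM biotinylated H3K9me3 peptide was read by AlphaScreen. Buffer was PBS pH 7.4 with 0.01% Tween-20. Incubations ran 30 min at room temperature, with 10 ug/mL donor/acceptor beads.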
BAZ2B inh: BAZ2B (human) inhibition; Q9UIF8; AlphaScreen BAZ2B-H3K14Ac peptide displacement; Potency, µM (doses to about 114 µM), actives largely listed as inhibitors; 360,000 compounds, 4.4% hits; AID 504333; also: nearly all actives have a fitted effect of over 60% in size
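Protein-peptide AlphaScreen: BAZ2B 50 nM, b-H3K14Ac 50 nM, 1x PBS pH 7.4 + 0.01% Tween-20. Preincubation 30 min RT; cpd 30 min RT (top 110 uM); beads 20 min RT, light-protected.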
A number is an active result; n = inactive; u = inconclusive; x = no result shown; ! = a repeat was not active; [ ] = dose if it differs, or a comment. An excerpt weighted towards active compounds, which were near 10% of everything screened. Calls follow the shape of the dose curve; as a rule, active = well fitted curve in the direction sought with a large enough effect; inconclusive = small, poorly fitted or top-dose-only effect, or another doubt; inactive = no such curve, though single readings can be large; an effect the other way counts as inactive or inconclusive.

SMILES	GLS inh	JMJD2A Tudor	G9a block	HP1b binding inh	BAZ2B inh
Fc1ccccc1C(c1nnnn1Cc1ccc2c(c1)OCO2)N1CCN(Cc2ccco2)CC1 (stereo not given)	n	n	50µM	n	n
CCC(=O)N(C1=C(NC)C(=O)c2ccccc2C1=O)C(C)C	n	n	n	n	n
Cc1cccc(C)c1C(=O)N[C@@H](Cc1ccccc1)C(=O)O	n	n	n	n	n
O=C(COC(=O)/C=C/c1cccc([N+](=O)[O-])c1)NCc1ccco1	n	n	n	n	71µM
COc1ccc(Cn2c(SCc3ccc(C(=O)NC(C)C)cc3)nc3cccnc32)cc1	n	n	n	n	n
CCNc1ccc(C(=O)OCC(=O)N(Cc2ccccc2)C(C)(C)C)cc1[N+](=O)[O-]	n	n	89µM	n	n
Cc1ccc(C(=O)OCC(=O)Nc2sc3c(c2C#N)CCCC3)cc1NC(=O)c1ccco1	n	n	22µM	n	n
C=CCOc1cccc(/C=C2\C(=O)N(Cc3ccc(C)cc3)C(C)=C2C(=O)OC)c1	n	n	n	n	n
O=[N+]([O-])c1ccc(-c2nn(-c3ccccc3)cc2/C=N/n2c(-c3cccs3)n[nH]c2=S)cc1	n	n	x	n	n
CN(C)CC[C@@H](c1ccc(Br)cc1)c1ccccn1	n	n	16µM!	n	x
CCOc1ccc(/C(CCC(=O)O)=N/NC(=S)NC(C)C)cc1	n	n	22µM	n	n
O=C1CCc2c(ccc3ccccc23)O1	x	x	n	x	x
CN(C)C(=O)CCc1nc2sc3c(c2c(=O)[nH]1)CCCC3	n	n	n	n	n
CCN(C(=O)CCS(=O)(=O)c1cccc2nonc12)c1ccc(C)c(C)c1	n	n	16µM	n	n
O=C1OCC(CO)(CO)N=C1NNc1ccccc1[N+](=O)[O-]	n	n	u	n	n
Cc1cc(C)c2nc(N(CCCN(C)C)C(=O)c3ccc(S(=O)(=O)N4CC(C)OC(C)C4)cc3)sc2c1 (stereo not given)	n	n	u	n	n
COc1ccc(CCNC(=O)CSCc2ccc([N+](=O)[O-])cc2)cc1	n	n	n	n	n
Cn1cnnc1SCC(=O)c1c[nH]c2ccccc12	n	n	n	n	n
CC(OC(=O)c1cc(=O)[nH]c2ccccc12)C(=O)Nc1ccccc1F (stereo not given)	n	n	32µM	n	n
CCCCCCc1ccc(C(=O)CCN(C)C)cc1	x	n	x	x	x
N=c1c2c(ncn1-c1ccccc1)Oc1ccc3ccccc3c1C2c1ccc2c(c1)CCO2 (stereo not given)	x	35.5µM	x	x	x
CN(C)c1ccc(N2CC(C)(C)C2=O)cc1	n	n	10µM	n	n
COC(=O)/C=C/C(=O)Nc1ccc(O)c(Cl)c1	n	n	39.8µM	n	u
N#Cc1c(NC(=O)CSc2nnc(-c3ccco3)n2-c2ccccc2)sc2c1CCC2	n	n	u	n	n
Cc1cccc(-c2c3c(=O)n(C)c(=O)n(C)c3cn2-c2cc(N)c(Cl)cc2Cl)c1	n	u	u	n	u
SMILES	GLS inh	JMJD2A Tudor	G9a block	HP1b binding inh	BAZ2B inh
Cc1cccc(-c2cc3nc4c(c(N5CCOCC5)n3n2)CCCC4)c1	n	n	n	n	n
CCOC(=O)c1c2c(n(C)c1C)C(=O)C(=O)c1ccc(Br)cc1-2	n	n	x	n	x
COC(=O)[C@H](CC(C)C)N(Cc1ccccc1)S(=O)(=O)N(Cc1ccc(OC)cc1)[C@@H](CC(C)C)C(=O)OC	n	n	x	n	x
C=CCNC(=O)c1ccc(-n2cccc2)cc1	n	n	n	n	n
CCOc1ccc(CCNC(=O)CCn2c(=O)c3cccn3c3ccc(F)cc32)cc1OCC	n	n	n	n	n
CC(=O)N1CCN(C(=O)c2oc3ccccc3c2C)CC1	n	n	n	n	n
Cc1ccc(C(=O)NCCn2cc(SCC(=O)Nc3cc(C)on3)c3ccccc32)cc1	n	n	n	n	n
COc1ccc(N2CCN(C(c3ccccc3OC)c3nnnn3Cc3ccco3)CC2)cc1 (stereo not given)	n	50µM	u	n	40µM
Oc1c(N=Nc2nn[nH]n2)ccc2ccccc12	20µM	x	x	x	x
C=CCNC(=S)N1CCN(Cc2ccc3c(c2)OCO3)CC1	n	14µM	n[0.501 µM]	u	50µM
NC(=O)c1ccc(N2CCCCCC2)c([N+](=O)[O-])c1	n	n	n	n	u
CC(Nc1ccc2c(c1)OCCO2)C(=O)N1c2ccccc2CC1C (stereo not given)	n	u	u	n	40µM
COCCNC(=O)c1nc2c(nnn2Cc2cc(C)ccc2C)c(=O)[nH]1	n	u	11.2µM	n	n
CCOC(=O)N1CCN(C(=O)c2ccc(Cn3c(=S)[nH]c4cc5c(cc4c3=O)OCO5)cc2)CC1	n	u	7.1µM	n	n
C=CCNCCCCOc1ccc(OCc2ccccc2)cc1	n	35.5µM	10µM	n	50.1µM
O=Nc1c(O)n(Cc2ccc(Cl)cc2Cl)c2ccccc12	n	u	u	n	45µM
O=C(/C=C/c1ccc(O)c(O)c1)O[C@@H]1C[C@](O)(C(=O)O)C[C@@H](O)[C@H]1O	u	18µM!	13µM!	n	n
Cc1nnc(NN)n(N)c1=O	n	32µM	x	22µM	n
CCOc1cc(/C=C(\C#N)C(=O)Nc2cccc(C(=O)O)c2)ccc1OCc1ccc(Br)cc1	n	u	44.7µM	u	56.2µM
O=c1ccn([C@@H]2O[C@H](CNCc3ccccc3OCc3ccc(Cl)cc3Cl)[C@@H](O)[C@H]2O)c(=O)[nH]1	n	x	x	x	x
COc1ccc(-n2c(C)cc(/C=C3\SC(=S)N(Cc4ccco4)C3=O)c2C)cc1	n	u	25.1µM	n	u
CSc1ccc(S(=O)(=O)N2CCC(C(=O)NC3CC3)CC2)cc1	n	n	35.5µM	n	n
CC(NCC(O)COc1ccc2ccccc2c1)c1ccccc1 (stereo not given)	n	0.79µM	14µM	45µM	50µM
O=c1c(N2CCN(c3cccc(C(F)(F)F)c3)CC2)csc2ccccc12	n	45µM	u	n	n
COCCNCCCCOc1ccc(C)cc1[N+](=O)[O-]	n	2.8µM	u	n	56µM
SMILES	GLS inh	JMJD2A Tudor	G9a block	HP1b binding inh	BAZ2B inh
COC(=O)CCN(Cc1ccco1)S(=O)(=O)c1ccc(F)cc1Br	x	n	x	n	x
N#Cc1nc(NCC(F)F)c2ncn(-c3cccc(Cl)c3)c2n1	x	n	x	x	x
C/C(=N\N1CCN(Cc2ccccc2Cl)CC1)c1ccc(F)cc1	n	n	x	n	n
S=c1[nH]nc(COc2ccccc2)n1/N=C/c1ccccn1	n	4µM	u	n	n
N#C/C(=N\Nc1cccc(Cl)c1)C(=O)c1ccccc1	n	u	25µM	u	45µM
CCOc1ccc(S(=O)(=O)N(C(=O)c2ccncc2)c2ccc3oc(C)c(C(=O)OC)c3c2)cc1	n	n	u	n	n
COc1ccc(NC(=O)N2CC3(CCN(C(=O)c4ccc(OC)cc4)CC3)C2)cc1	x	x	n[12.7 µM]	x	x
O=C(Nc1nnc(C2=COCCO2)o1)c1ccc(S(=O)(=O)N2CCOCC2)cc1	n	79.4µM	50.1µM	n	x

From PubChem
